# Source: the supplement of paper PMC6555819
# What was measured:
# Experiment in all cases: PBM binding z-score (relative to random genomic background probes); higher = stronger binding; sequences stand for … in GC…GCGATTGACAGCGTAGAATGAAGG
# [1] = tested on: FXR:RXRa (NR concentration 270 nM, RXRa partner concentration 90 nM)
# In short: (§1)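 Ligand-free nuclear receptor dimers were bound for 1 h to custom Agilent 4×180K protein-binding microarrays. Detection used antibodies against each partner (one per run). Binding z-scores rest on regression-normalized fluorescence, with random background probes as the reference.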
# [2] = tested on: LXRa:RXRa (NR concentration 270 nM, RXRa partner concentration 90 nM)
# In short: as §1
# [3] = tested on: LXRa homodimer (NR concentration 270 nM)
# In short: as §1
# [4] = tested on: LXRb:RXRa (NR concentration 270 nM, RXRa partner concentration 90 nM)
# In short: as §1
# [5] = tested on: LXRb homodimer (NR concentration 270 nM)
# In short: as §1
# [6] = tested on: PPARa:RXRa (NR concentration 270 nM, RXRa partner concentration 90 nM)
# In short: as §1
# [7] = tested on: PPARg:RXRa (NR concentration 180 nM, RXRa partner concentration 90 nM)
# In short: as §1
# [8] = tested on: PPARg:RXRa 270nM:90nM, anti-RXR (NR concentration 270 nM, RXRa partner concentration 90 nM)
# In short: as §1
# [9] = tested on: PPARg:RXRa 30nM:10nM, anti-RXR (NR concentration 30 nM, RXRa partner concentration 10 nM)
# In short: as §1
# [10] = tested on: PPARg:RXRa 90nM:30nM, anti-RXR (NR concentration 90 nM, RXRa partner concentration 30 nM)
# In short: as §1
Sequence,PBM binding z-score [1],PBM binding z-score [2],PBM binding z-score [3],PBM binding z-score [4],PBM binding z-score [5],PBM binding z-score [6],PBM binding z-score [7],PBM binding z-score [8],PBM binding z-score [9],PBM binding z-score [10]
ATCTATAGGTAAAGATAGTTCAGTGAATGCAAAT,0.466,5.29,0.591,1.55,0.423,0.82,1.09,0.484,0.425,0.604
AGAATGAGGTTATTAGGATCAGGGAATTGCGGTC,2.04,1.69,0.286,1.38,0.314,2.79,2.39,2.69,0.762,1.59
GGAACGAGGGCATGCGAGTTGATAGCATGGCGAT,0.758,0.468,-0.615,-0.143,-1.37,1.35,0.979,0.516,-0.248,0.117
TCATATTGGTAAATGCTAGGTGAAAGTCCGATCT,0.86,0.817,0.679,0.796,0.681,0.861,0.033,1.9,3.55,2.76
TCTGCTAGGTCAACGATGGTTAGCTAATCTGCTA,3.1,2.08,-0.301,1.46,-0.085,3.09,2.34,3.09,1.82,2.54
TCTACTAGTTGAAGGGCAACCGACGAGTCCGTTT,0.338,0.156,-0.296,0.212,-0.37,0.726,0.214,1.58,3.03,2.48
CGAACTAGGGCAAGGACAGTGAATCTCCGCACGC,0.00807,-0.366,0.0437,-0.81,-0.814,1.76,2.96,3.03,0.479,1.87
CGAACTAGGCCAGAACAGGACAGTGAAGGATGAT,-0.345,-0.433,-0.144,-0.816,-0.951,0.499,1.22,0.225,0.233,0.37
TCTAGCAGGCCAGCGGGTCACTCAAGAGGTACGG,0.662,0.558,-0.567,0.777,-0.97,1.92,0.601,1.74,1.72,1.65
TAGAGTAGGTTAGTCGGGGCATTCAGCCAACATA,0.871,0.485,0.155,0.87,1.54,1.16,0.583,1.65,0.884,1.33
TCGAGTAGGTTACCAATGAGGCATTCAGCTTTCT,0.0141,0.677,-0.666,0.0718,-1.38,1,0.215,1.15,1.28,1.22
CCATACAGGTGAGAAGGTAACTCAGCCTCGATTA,0.317,0.251,0.308,0.309,-0.0623,1.01,1.03,1.68,0.288,1.26
AGAATGAGGTTATTAAGATCTGGGAATTGCGGTC,1.76,1.89,0.216,1.26,-0.139,2.79,0.924,1.47,0.36,0.922
TCTAGCAGGCCAGAAGGTCACTCAAGAGGTACGG,1.61,2.17,0.0558,1.8,-0.711,3.04,1.46,2.86,2.27,2.71
CGAACTAGGTCATTTACAGGACAGTGAATAGTAA,4.33,3.3,1.29,2.69,0.887,4.56,6.79,6.09,3.53,5.66
AGAACGAGGGCACGCTGAGTTGATAGCTGAGTAG,0.863,0.607,-0.912,0.017,-0.95,2.18,2.08,1.87,0.18,1.06
CAAACTAAGTCACAGAGGTCAAAGTCCGTGCGTA,5.08,5.61,5.8,5.22,2.02,5.18,3.74,4.78,2.63,4.18
CCTGCTAGGTCAATGGTTAGCTAAAGCAGCTCGC,2.78,1.76,-0.418,1.44,-0.3,2.63,3.33,3.77,1.16,3.2
TAGCCTAGGTCATATCGGGCCAGTATACGCTATA,4.12,3.82,0.583,2.59,0.744,3.14,1.53,1.61,0.227,0.981
ATCTCTAGGTAAAAGTTCAGTAAATCCCGAGGAT,0.994,1.49,1.5,1.29,1.31,4.43,7.76,7.37,6.62,8.13
TCATATAGGTAAACAGGTGAAAGCCCGTAAGTTA,0.95,1.13,0.0822,0.763,-0.22,2.4,2.7,3.37,3.79,3.69
CCGACTGGGCCATCAGGTCATTGATATCAACGTT,1.52,1.05,0.75,1.38,-0.6,2.19,1.69,2.75,0.458,1.85

Sequence,PBM binding z-score [1],PBM binding z-score [2],PBM binding z-score [3],PBM binding z-score [4],PBM binding z-score [5],PBM binding z-score [6],PBM binding z-score [7],PBM binding z-score [8],PBM binding z-score [9],PBM binding z-score [10]
TCTTGTAGATCAACATGAGGTTAAGAAAGATCGA,0.309,1.61,0.535,1.19,0.134,1.62,0.344,1.66,2.62,2.31
ACAGACAGGTCATGAAGGTAACTCAGGCTATCAT,5.65,4.39,0.927,3.31,0.862,4.77,3.76,3.6,1.23,2.19
TAGCCTAGGTCAGATCGAGCCAGTATACGCTATA,1.14,0.783,-0.473,0.421,-0.463,1.42,0.564,0.606,-0.102,0.29
CGAACTAGGTCAAGGTCAAAGTCGGTTTGTGCCA,6.55,5.52,3.7,4.39,1.14,5.86,9.77,7.93,6.78,8.09
AATTCAGGGTCATCGTAGGCCAGAGTACGCACAG,7.63,6.71,4.2,5.55,2.29,6.2,7.36,7.02,3.49,5.72
GCTATTAGTTGAAAGGGCATCCGAATGATTCTCG,0.204,0.581,0.00348,0.69,0.0114,2.22,2.35,4.39,2.34,3.96
CCTACTGGCCCACGAAAGGTCATTGATTCAGTGA,3.58,4.35,5.66,4.39,0.684,4.2,0.749,2.36,0.593,1.47
TAGCCTAGGTCAGATCGGGCCATTATACGCTATA,2.53,1.3,-0.125,1.07,-0.132,1.55,0.711,0.523,-0.272,0.0184
AATTACGGGTCAACGAGGTTATAGCACGCGTATA,7.35,6.12,3.47,4.88,1.02,6,6.93,6.19,2.81,5.1
ACTTACGGGCCAACGAGGTTATAGCACGCGTATA,0.283,0.557,-0.119,0.645,-0.0337,1.16,0.891,0.372,0.0261,0.602
CCGACTGGGGCAAGGTTATCATAACGCACAGCCA,0.246,0.372,-0.203,0.586,-1.17,1.56,2.69,3.04,0.861,2.36
CATCAAAGTTCAACTAAGGTAACGTAAAGCACGC,7.36,6.82,5.03,4.54,3.07,5.03,3.96,4.67,2.12,3.32
AGTCAAAGTTCATCTCGGTAACGTAAGATATGCT,6.81,6.1,5.38,3.79,1.92,4.76,6.02,6.19,3.18,5.22
TCATATAGGTAAAGGCGAAAGTCGAACGATATGA,0.173,0.402,-0.495,0.229,-0.044,1.3,1.1,2.52,3.75,3.23
TCTCGGAGGACACGAGAGGTCAGAGCTCGACATC,2.17,3.37,2.61,2.53,-0.47,2.99,0.952,1.88,1.53,1.48
ACAATGAGGTTATTAAGATCAGGGAATTGCGGTC,1.54,1.7,0.283,1.26,0.952,2.42,1.45,1.7,0.622,1.3
CCTTTTAGTTGACCATAAGGGCAACCGAAGCTCG,0.795,0.621,0.344,0.707,1.3,0.649,0.247,0.669,0.0181,0.427
TAGCCTAGGTCGTTGGGCCAGTATAGTACGCATC,0.234,-0.0129,-0.222,0.178,-0.371,0.544,0.271,0.0972,-0.401,-0.153
CCTTACGGGTCACGAGGTTATAGAACGACGAGCG,6.7,4.58,0.451,4.12,-0.0451,6.16,7.18,6.91,3.33,5.23
TCTCGGAGGACACGAAGGTCAGGGCTTTCCAGAG,1.55,1.29,0.139,1.17,-0.91,2.13,0.576,1.75,2.15,1.9
ATACCAAGGTAATCGTGAGGTCGTTGATACTAAC,1.31,1.48,0.673,1.29,0.295,1.38,0.484,0.308,-0.0613,0.22
CCTGCTAGGTCACTGGTCAGCTAAAGCAGCTCGC,3.06,2.12,-0.0651,1.42,0.0623,3.29,3.55,4.04,1.31,3.18
